Laboratory results from PubChem BioAssay AID504340 (NMMLSC, 2011).
Values joined by “and” are separate entries in the source; they are usually repeats but may differ in a detail not shown here. Identical values can stand only once. Active and inactive are the calls of the source.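 Rule for the calls: active = GFP response above 150% of the DMSO control; inconclusive = Under 70 cell events counted for a yeast strain; inactive = the rest.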

Assay: yeast TOR pathway CIT2-GFP reporter retest – flow cytometry, third cherry pick, single plex, confirmation (AID 504340);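 note: median GFP fluorescence over all cells with no mother versus daughter split; sample signal as a ratio to the plate DMSO mean so 100% equals DMSO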
Conditions: S. cerevisiae CIT2-GFP strain, 3 h, at 10 µM, hits give high values

GFP response vs DMSO, inactive:
COc1ccc(OC)c(Nc2nc(NCCC(C)C)nc(N)c2[N+](=O)[O-])c1 103%
C=CCNc1ncnc2ccc(Br)cc12 101%
COc1ccc(OC)c(N/C(C)=C/C(=O)c2ccccc2)c1 99.3%
COc1ccccc1-c1cc(C(F)(F)F)nc(S(=O)(=O)CCCC(=O)NC(C)C)n1 104% and 94.5%
O=C(O)CCS(=O)(=O)c1nc(-c2cccs2)cc(C(F)(F)F)n1 106%
C/C(=C\C(=O)c1ccccc1)Nc1ccc(O)cc1 103%
C=CCNc1nc(N)c([N+](=O)[O-])c(Nc2cccc(Cl)c2)n1 114%
CCc1sc(C(=O)Nc2nc(-c3ccccn3)cs2)cc1C 109%
Nc1ncnc(Nc2cc(Cl)cc(Cl)c2)c1[N+](=O)[O-] 97.7%
OCc1ccc(O)c2ncccc12 91.2%
COCCCNc1nc(N)c([N+](=O)[O-])c(Nc2cc(OC)ccc2OC)n1 106%
O=C(Nc1nc(-c2ccccn2)cs1)c1ccccc1-n1cnnn1 103%
CSc1ccccc1OCc1cc(C(=O)N2CCN(C)C(c3ccccc3)C2)no1 (centres undefined) 99.3%
NC(=O)COc1cccc2cccnc12 104%
CCN(CC)C(=O)Oc1ccnc2cc(Cl)ccc12 107%
COc1ccc(Nc2nc(NN)nc(C)c2[N+](=O)[O-])cc1 94.5%
O=C(Nc1ccccc1Cl)ON=C1c2ccccc2-c2ccccc21 116%
CC1=CN2C(=N)/C(=C/c3ccco3)C(=O)N=C2S1 112%
O=C(O)c1ccc2cccc(O)c2n1 109%
C=CCNc1nc(N)c([N+](=O)[O-])c(Nc2ccccc2OC)n1 127%
Cc1ccc(Nc2cc(=O)[nH]c(=O)[nH]2)cc1Cl 99.3%
C/C(=C\C(=O)c1ccc(C)cc1)Nc1cccc(O)c1 103%
COCCNc1nc(N)c([N+](=O)[O-])c(Nc2ccc(F)cc2)n1 101%
OCc1ccnc2c(O)cccc12 94.5%
O=C(Nc1ccccc1)O/N=C1\CCCCC1c1ccc([N+](=O)[O-])cc1[N+](=O)[O-] (centres undefined) 101%
COc1ccccc1Nc1nc(NCCCN(C)C)nc(N)c1[N+](=O)[O-] 107%
CSc1nc(Nc2ccc(Cl)cc2)c(C#N)c(=O)[nH]1 104%
CC(=O)Nc1ccc(-c2nc3ccccc3o2)cc1 99.3%
Cn1c(=O)c2c(n3cnnc13)-c1ccccc1CC21CCCC1 106%
CCC(C)Nc1nc(N)c([N+](=O)[O-])c(Nc2ccccc2OC)n1 (centres undefined) 114%
Oc1ccc(Cl)c2cccnc12 103%
Nc1[nH]c(=O)nc(Nc2ccccc2)c1N=O 92.8%
Oc1ccc(F)c2cccnc12 101%
COc1cccc(OCc2cc(C(=O)N3CCN(C)C(c4ccccc4)C3)no2)c1 (centres undefined) 97.7%
Oc1c(Cl)cc(Cl)c2cccnc12 142%
COc1ccccc1Nc1nc(NCC(C)C)nc(N)c1[N+](=O)[O-] 114%
Cc1ccc(Nc2nc(N)[nH]c(=O)c2N=O)cc1 106%
Cn1c(NCCCO)nc2c(c1=O)C1(CCCCC1)Cc1ccccc1-2 117%
COc1ccc(-c2cc(C(F)(F)F)nc(S(C)(=O)=O)n2)cc1OC 112% and 109%
